# Test results as given in PubChem BioAssay (NCI).
# The panel holds about 83,000 compounds, 20% with a hit somewhere; the sample as a whole holds those more often.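 Results are percent growth after 48 hours of single-concentration exposure. 100 means growth as in untreated cells, lower positive values show inhibition; negative values down to -100 show cell death.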 Activity calls are given as the source filed them.
# Tested on: SNB-19 CNS
# Test: NCI-60 one-dose screen, 48 h (100 = growth as untreated, 0 = no growth, -100 = all killed)
# Details: 10 µM unless noted
# Description: Growth inhibition of the SNB-19 human tumor cell line is measured as a screen for anti-cancer activity. Cells are grown in 96 well plates and exposed to the test compound for 48 hours. Compounds are tested at a single concentration, which is 10^-5 M for most compounds. The reported endpoint is percent growth (GI% or GIPRCNT), where numbers from 0 - 100% represent growth inhibition, and numbers from -100% - 0 represent cell death. For example, a value of 40 represents 60% growth inhibition. A value of 0 means no net growth occurred over the course of the experiment. A value of -40 indicates 40% of cells at the beginning of the experiment died by the end of the experiment. A value of -100 means all cells are dead at the end of the experiment.
# NCI-60 Human Tumor Cell Lines Screen was performed using the standard one-dose NCI protocol, which is described in more detail at https://dtp.cancer.gov/discovery_development/nci-60/default.htm.
# Compounds with GIPRCNT values below 10 were considered active. Activity score was based on GIPRCNT using the following formula: […]
# Score is 0 for GIPRCNT values of 100 or above, 50 for GIPRCNT values of 0, and 100 for GIPRCNT values of -100.
row,SMILES,growth
1,CCOC(=O)C1=C(c2ccccc2)N=C2N(c3ccccc3)N=C(C(C)=O)N2C1c1ccc(Br)cc1 (stereo not given),88.7% (inactive)
2,O=C(/C=C/C12c3ccccc3C(c3ccccc31)C1C(=O)NC(=O)C12)c1cccs1 (stereo not given),39.2% (inactive)
3,C=CCOC(=O)C1=C(C)N(CC)C(=O)N(CC)C1c1c(Cl)n(C)c2ccccc12 (stereo not given),75.6% (inactive)
4,CNC1=C(Br)C(=O)c2c(C(=O)OC)c(C)nc(C)c2C1=O,82.9% (inactive)
5,O=C1CC2C=CCN2C=C1NC(=O)c1ccccc1 (stereo not given),108% (inactive)
6,C=CN(C(=O)N1CCN(c2cc3c(cc2F)c(=O)c(C(=O)O)cn3C2CC2)CC1)c1nc(-c2ccc(C)cc2)cs1,18.5% (inactive)
7,COc1cc(-c2ccc(-c3ccc(C(=N)N)s3)s2)cc(OC)c1OC,47.6% (inactive)
8,CCCCCCC/C=N/NC(=O)c1ccc(-n2cc(-c3ccccc3)nn2)cc1,100% (inactive)
9,O=C(CN1C(=O)c2ccccc2S1(=O)=O)Nc1nc(-c2cc3ccccc3oc2=O)cs1,101% (inactive)
10,O=C(O)c1cc2ccccc2s1,111% (inactive)
11,O=C(OCC(O)(CO)C(=O)NC12CC3CC(CC(C3)C1)C2)c1ccc(Cl)cc1 (stereo not given),96.2% (inactive)
12,CC(=O)/C(Br)=C/c1ccc(Br)o1,87.8% (inactive)
13,CCCCC/C=C/CCC(=O)N[C@H]1[C@H](Oc2c3cc4cc2Oc2ccc(cc2Cl)[C@@H](O[C@@H]2O[C@H](CO)[C@@H](O)[C@H](O)[C@H]2NC(C)=O)[C@@H]2NC(=O)[C@H](NC(=O)[C@@H]4NC(=O)[C@H]4NC(=O)[C@@H](Cc5ccc(c(Cl)c5)O3)NC(=O)[C@@H](N)c3ccc(O)c(c3)Oc3cc(O)cc4c3)c3ccc(O)c(c3)-c3c(O[C@H]4O[C@H](CO)[C@@H](O)[C@H](O)[C@@H]4O)cc(O)cc3[C@H](C(=O)O)NC2=O)O[C@H](CO)[C@H](O)[C@@H]1O,87.3% (inactive)
14,COC1CC(O)C2=C(CC3C(/C(C)=C\CC=C(C)C)CCC3(C)O2)C1=O (stereo not given),103% (inactive)
15,Cc1c2ccncc2c(C)c2c1c1ccccc1n2CCCCCC(=O)O,86.1% (inactive)
16,CC(C)(C)[C@H](OCc1cn([C@H]2C[C@@H](O)[C@@H](CO)O2)c(=O)[nH]c1=O)c1ccc(C#Cc2ccccc2)cc1[N+](=O)[O-],82.4% (inactive)
17,CCOc1ccc(-c2cc(C3(S(=O)(=O)c4ccc(C)cc4)CC=CC3)on2)cc1,95.4% (inactive)
18,CC(CN)[C@@H]1CC[C@]2(CO)CC[C@]3(C)[C@H](CC[C@@H]4[C@@]5(C)CCC(NCCO)C(C)(C)[C@@H]5CC[C@]43C)[C@@H]12 (stereo not given in full),78.5% (inactive)
19,C/C=C(/C)C(=O)O[C@@H]1CC(C)(C)CC2C34OC(=O)[C@@]21CC[C@@]3(C)[C@]1(C)CCC2C(C)(C)C(=O)CC[C@]2(C)C1C[C@@H]4O (stereo not given in full),78.6% (inactive)
20,COc1cc(/C=C/C(=O)c2ccc(-n3cc(CN4CCN(c5cc6c(cc5F)c(=O)c(C(=O)O)cn6C5CC5)CC4)nn3)cc2)cc(OC)c1OC,76.7% (inactive)

row,SMILES,growth
1,Cc1ccc(C2=Nc3c(N)nc(N)nc3NC(c3cccc(Nc4ccnc5cc(C(F)(F)F)ccc45)c3)C2)cc1 (stereo not given),34.4% (inactive)
2,Cc1[nH]c(C(=O)Nc2ccccc2OC2CCNC2)c(Cl)c1Cl (stereo not given),85.3% (inactive)
3,Nc1ncc(-c2ccc3ncnc(N4CCc5cc(F)c(Cl)cc54)c3c2)cc1C=O,37% (inactive)
4,O=C(Nc1cccc2c1C(=O)c1cccc(NC(=O)c3ccc(C(=O)Nc4cccc5c4C(=O)c4cccc(NC(=O)c6ccccc6)c4C5=O)cc3)c1C2=O)c1ccccc1,105% (inactive)
5,COCCn1cc(-c2nc(-c3cc4cccnc4n3C)cs2)c2cc(OC)ccc21,87.4% (inactive)
6,O=C(CSc1nnc(-c2ccc(Cl)c(Cl)c2)n1-c1ccccc1)Nc1ccc(C(=O)/C=C/c2ccc(Cl)cc2)cc1,94.1% (inactive)
7,Oc1ccc(Cc2ccc(O)c3ncccc23)c2cccnc12,15.9% (inactive)
8,Cc1ccc(Nc2nc(N)nc(N)c2N=O)cc1Cl,97.5% (inactive)
9,C[C@@H]1N=C(c2ccc(Cl)cc2Cl)Nc2nc3ccccn3c2C1=O,60.8% (inactive)
10,O=C(N/N=C/c1ccccc1Cl)c1ccccc1Nc1ccnc(C(F)(F)F)c1,17.1% (inactive)
11,CCOC(=O)c1c(C)n2c(=O)cc(C)c3c(OC(C)=O)c(OC(C)=O)cc1c32,72% (inactive)
12,Cc1[nH]c(C(=O)Nc2ccc(C(N)=O)cc2OC(C)C)c(Cl)c1Cl,99% (inactive)
13,CCOC(=O)c1c2c(n3ccc(NC(=O)CCN4CCCC4)cc13)C(=O)c1ncccc1C2=O,-55.4% (active)
14,CC(=O)c1ccc(Nc2nccc(-c3ccc(Cl)cc3)n2)cc1,98% (inactive)
15,O=C(Nc1ncc(Cc2cc(C(F)(F)F)ccc2Cl)s1)C(=S)N1CCOCC1,96.9% (inactive)
16,O=C(/C=C/c1ccco1)c1ccc(Nc2ccnc3cc(Cl)ccc23)cc1,95.1% (inactive)
17,CCOc1ccccc1NC(=O)CCC(=O)OC,111% (inactive)
18,OC1CSSC1Cn1cnc2c(Nc3ccc(F)c(Cl)c3)ncnc21 (stereo not given),90.4% (inactive)
19,CC(C)(C)n1cc(-c2ccnc(NCCNS(=O)(=O)c3ccc(C(F)(F)F)cc3)c2)c(-c2ccccc2)n1,101% (inactive)
20,CCOC(=O)C#Cc1c(CC(=O)OCC)nnn1[C@H]1O[C@@H](CO)[C@@H]2OC(C)(C)O[C@@H]21,97.7% (inactive)
